Consider 63 compounds from PubChem BioAssay AID1671193 (National Center for Advancing Translational Sciences (NCATS), 2021).

Among all 150,000 compounds or so, about 180 (0.12%) were called active. Entries that show only a call come without a potency. Not shown: some 6% with an inconclusive outcome. The sample holds actives, similar compounds and a random draw of the others, so the mix is not that of the screen. A number with no mark means an inactive call. The call rests on the fitted dose curve; in most records, active means well fitted cell-killing curve with a large enough effect; inconclusive means small, poorly fitted or top-dose-only effect, or effect the other way; inactive means flat fitted curve, though single readings scatter.
Potency means the concentration at half of the fitted maximal effect.

The experiment is described as follows: GF-AFC viability counterscreen for inhibitors of alpha-synuclein gene (SNCA) expression. Further: nearly all actives have a fitted effect of over 30% in size. To be noted: HEK-293-SNCA-luc viability, GF-AFC fluorescence, 24 h; series mostly up to 57.1 µM. The source says: Assay Submitter (PI): Daniel R. Scoles Ph.D.
Department of Neurology, University of Utah, Salt Lake City, Utah
Accumulation of alpha-synuclein is a main underlying pathological feature of Parkinson's disease (PD) and alpha-synucleinopathies, for which lowering expression of the alpha-synuclein gene (SNCA) is a potential therapeutic avenue. Using a cell-based luciferase reporter of SNCA expression we performed a quantitative high throughput screen (qHTS) of 155,885 compounds in dose response. The screening assay was generated using genome editing to insert the luciferase gene downstream and in frame of the SNCA gene in HEK-293 cells (1). A viability counterscreen using GF-AFC was used to eliminate cytotoxic and false positive compounds. After in silico analysis (clustering, removal of frequent hitter nuisance chemotypes), inhibitor compounds from the primary screen were selected for follow up and re-tested at 11-doses in the SNCA-luc cells (luciferase and GF-AFC confirmation), and in CMV-luc expressing cell line to flag general transcriptional repressors.
Described herein are the results of the GF-AFC viability counterscreen for SNCA inhibitors; inactivity (no decrease in fluorescence signal, not cytotoxic) is the desired output for this assay.
1. Dansithong, W., Paul, S., Scoles, D. R., Pulst, S. M., and Huynh, D. P. (2015) Generation of SNCA Cell Models Using Zinc Finger Nuclease (ZFN) Technology for Efficient High-Throughput Drug Screening. PLoS ONE 10, e0136930.
SEQUENCE No. (e.g., 1, 2, 3, etc.); […] (e.g., Cells, Incubation, Reagent, etc.); VALUE; DESCRIPTION
1; Cells; 4 uL; Dispense 1500 HEK-293-SNCA-luc cells/well into Greiner 1536-well white / solid bottom tissue culture treated plate. The plate was covered with metal lids with gas-exchange holes.
2; Incubate; 24 hours; Incubate at 37C, 5% CO2, 95% RH.
3; Compounds; 23 nL; Compounds and controls were transferred via a Kalypsys Pin Tool (Wako USA) equipped with a 1536-slotted pin array. The plate was covered with metal lids with gas-exchange holes.
4; Incubate; 24 hours; Incubate at 37C, 5% CO2, 95% RH.
5; Dispense; 1 uL; Dispense Gly-Phe-7-amino-4-trifluoromethylcoumarin (GF-AFC, prepared at 125 uM in PBS) was added. The plate was covered with metal lids with gas-exchange holes.
6; Incubate; 30 min; Incubate at 37C, 5% CO2.
7; Detector; Fluorescence; Measure fluorescence with ViewLux microplate reader (PerkinElmer) equipped with 405/10 excitation and 540/25 emission filters.
8; Dispense; 3 uL; Dispense ONE-Glo ([…]) lucifase detection reagent was added to each well. Plates were covered with metal lids with gas-exchange holes.
9; Incubate; 15 min; Incubate at room temperature.
10; Detector; Luminescence; Measure luminescence with ViewLux microplate reader (PerkinElmer) equipped with clear filters.
NOTES (numbers refer to sequence above)
1; HEK-293-SNCA-luc were cultured and suspended in phenol-red free DMEM (4.5 g/L glucose, 25 mM HEPES, cat #21063 (Thermo)).
3; Compounds were added to the assay plate in an 11-point intra plate dose response, 1:3 titration in DMSO with a final concentration range of […]. Vehicle-only plates, with DMSO being pin-transferred to every well, were inserted at the beginning of screening runs to confirm expected assay performance. Activity was normalized to wells containing medium only (-100% activity, full inhibition) and SNCA-luc cells treated with DMSO vehicle control (0% activity), contained on the same plate as test samples.
10; Signals were analyzed, and dose-response curves were fit using the Hill equation. Compounds in curve classes -1.1, -1.2, -2.1, -2.2 in the SNCA-luc assay were considered active. Compounds were eliminated from further consideration if also active (curve class -1.1, -1.2, -1.3, -1.4, -2.1, -2.2, -2.3, -2.4) in the GF-AFC cytotoxicity assay.
On the technique in general: The purpose of a counterscreen is to sort out artefacts and off-target activity.
As for `Cc1ccc(CN2CCCCCNC(=O)[C@H]3C[C@H](C(=O)N4CCc5ccccc5C4)C[C@H]32)o1`, the Potency result was “inactive”. Still for that read-out and setting: next, `O=C1[C@@H]2C[C@@H](CN2Cc2ccc3ccccc3n2)Oc2ccccc2N1Cc1ccccc1`: “inactive”. On the same count and under the same terms, next, `COc1cccc(-c2cn3c(n2)N(C(=O)Cc2ccccc2)CCC3)c1`: “inactive”. Still for that read-out and setting: the same measure for `COc1ccc(-c2noc(C(=O)O)c2[C@@H](C)NS(=O)(=O)c2ccccc2)cc1`: “inactive”; for `COc1ccc(C)cc1NC(=O)Nc1cccc(-c2ccc(N3CCCCC3)nn2)c1`: “inactive”. In the case of `COC(=O)[C@@H]1Cc2ncn(Cc3ccccc3)c2CN1C(=O)CC(C)(C)C`, the Potency entry is “inactive”. For `O=C(c1cccc(O)c1)N1CCNc2cnc(Nc3cccc(F)c3)nc2C1`, the Potency entry was “inactive”. Same read-out and setting: the same measure for `CC(C)Oc1ccc(CN2CCCC(COc3ccccc3C(=O)N3CCCC3)C2)cc1` (stereo not drawn): “inactive”; for `COc1cc(CNCCOc2ccccc2)ccc1OCC(O)CN1CCOCC1` (stereo not drawn): “inactive”. On the same count and under the same terms, next, `Cc1cccc(OCC2CCCN(c3ncncn3)C2)c1` (stereo not drawn): “inactive”; `O=C(C[C@@H]1CCNC[C@@H]1Cc1cc(CC2CCCCC2)on1)NC1CCCCC1`: “inactive”. Still for that read-out and setting: the same measure for `Cc1ccccc1N(C)C1CN(C(=O)OC(C)(C)C)C1`: “inactive”; for `O=C1C2CN(Cc3ccc4[nH]ccc4c3)CCC2OCCN1Cc1ccccc1F` (stereo not drawn): “inactive”. Turning to `O=C(NCc1ccco1)[C@@H]1Cc2nc[nH]c2CN1CCCc1ccccc1`, the Potency result was “inactive”. On the same count and under the same terms, next, `O=C(NCc1cccc(Cl)c1)C1CCc2nnc(-c3cccc(C(F)(F)F)c3)n21` (stereo not drawn): “inactive”; `O=C(NC1CCN(c2ccnc3ccnn23)C1)c1ccccc1F` (stereo not drawn): “inactive”.

For the compound `O=C(C1CCN(c2nc(-c3ccccc3)nc3c2CCC3)CC1)N1CCC[C@H]1CO`, the Potency result was “inactive”. The same measure, in the same setting: the same measure for `COC(=O)[C@@H]1Cc2c([nH]c3ccccc23)[C@H]2C[C@@H](NCCN3CCOCC3)C[C@@H](c3ccccc3F)N21`: 28.2 µM (active).

For `Cc1noc2c(Nc3ccc(Cl)cc3)cc(-c3cccnc3)nc12`, the Potency result was “inactive”. On to `CCCCS(=O)(=O)c1oc(-c2cccs2)nc1S(=O)(=O)c1ccccc1`, for which the Potency is 12.6 µM (active). Same read-out and setting: next, `Cc1cccc(CN2CCCN(Cc3ccncc3)C(c3ccccc3)CC(=O)NCC2)c1` (stereo not drawn): “inactive”; `Cn1nccc1C(=O)NCCC1CCN(C(=O)Nc2ccccc2)CC1`: “inactive”; `COc1ccc(-n2c(=O)c(C(=O)Nc3ccccc3Cl)nc3cccnc32)cc1`: “inactive”. On the same count and under the same terms, the same measure for `CCc1cccc(NC(=O)N2[C@@H]3CC[C@H]2CC(NC(=O)c2ccc(F)cc2)C3)c1` (stereo partly drawn): “inactive”; for `O=C(Cc1ccc(F)cc1)N1CCC(n2cc(-c3nc(-c4ccccc4)no3)nn2)CC1`: “inactive”; for `CCOc1ccccc1CN1CCC(Cc2nc(-c3cccnc3)n[nH]2)C1` (stereo not drawn): “inactive”.

For `COc1ccccc1CN1Cc2cc(NC(=O)C3CCCC3)ccc2OC(C)C1=O` (stereo not drawn), the Potency entry was “inactive”. The same measure, in the same setting: the same measure for `O=C(NCCC1CCN(C(=O)Nc2ccc(F)cc2)CC1)c1ccccn1`: “inactive”; for `Cc1ccc(-c2noc([C@@H]3Cc4nc[nH]c4CN3Cc3cccc(C#N)c3)n2)cc1`: “inactive”.

On to `COCCC(=O)N1CCCCCCNC(=O)[C@@H]2CCCC[C@@H]21`, for which the Potency result was “inactive”. Consider `O=C(NCC1CC1)c1coc(COc2ccc3c(c2)C(c2cccc(F)c2)N(C(=O)C2CC2)CC3)n1` (stereo not drawn), for which the Potency entry is “inactive”. Take `O=C(NCc1ccc(F)cc1)N1CCC2(CC1)CC(OCC1CC1)CCO2` (stereo not drawn): the activity change, negative = cytotoxicity was 4.57% [at 12.5 µM]. For `CN(C)C[C@@H]1CN(Cc2cccnc2)C[C@H]1NC(=O)Cc1cccc(F)c1`, the Potency result is “inactive”. On the same count and under the same terms, the same measure for `O=C1[C@H]2CN(Cc3ccccc3F)C[C@H]2C(=O)N1CCN1CCc2ccccc2C1`: “inactive”. In the case of `COc1ccc(C(=O)N2CCC3(CC2)N(c2ccccc2)C(=O)CS3(=O)=O)cc1F`, the Potency result is “inactive”. On the same count and under the same terms, the same measure for `COCCN(C)Cc1ccc(CC2CCN(C(=O)C3(c4ccc(OC)cc4)CC3)CC2)cc1`: “inactive”. The same measure, in the same setting: the same measure for `Cc1ccc(C(=O)N2CCC(C(=O)N3CCC(c4nc5ncccc5[nH]4)CC3)C2)cc1` (stereo not drawn): “inactive”; for `CCCCN(CC#Cc1ccccc1)C(=O)c1cc(=O)n(C)c(=O)n1C`: “inactive”. Same read-out and setting: the same measure for `CN(C(=O)CN1C(=O)NC2(CCOCC2)C1=O)c1ccccc1`: “inactive”; for `CC(C)Cn1c(=O)c(C(=O)NCc2ccccc2Cl)nc2cccnc21`: “inactive”. As to `NCc1ccccc1-c1cccc(C(F)(F)F)c1`, the Potency entry was “inactive”. The same measure, in the same setting: next, `CC1=C[C@@H](CNC(C)C)[C@H](C(C)C)C[C@H]1Cc1nnc(-c2ccncc2)o1`: “inactive”; `O=C(NC1CCCc2c1[nH]c1c(Cl)cccc21)c1ccco1` (stereo not drawn): “inactive”. For `O=C(c1ccc2c(c1)OCO2)N1CCC2(CC1)NC(=O)N(c1ccccc1)N2`, the Potency entry is “inactive”. The same measure, in the same setting: next, `COCCN1CCOC2(CCN(Cc3ccc(C(C)C)cc3)CC2)C1=O`: “inactive”. Same read-out and setting: next, `COc1ccc(NC(=O)C2(C)CN(C)Cc3ccc(Nc4cccc(OC)c4)nc32)cc1` (stereo not drawn): “inactive”; `O=C(Cc1cccc(F)c1)N1CCC2(CCC2N2CCOCC2)CC1` (stereo not drawn): “inactive”; `COc1ccc(S(=O)(=O)N2CCC3(CCC(=O)N(CC4CC4)CC3)CC2)cc1`: “inactive”. Same read-out and setting: next, `CC(C)Cc1ccc(CN2CCC3(CC2)Cc2ccccc2CNC3=O)cc1`: “inactive”.

As for `CC(=O)NC[C@H]1COCc2nc3cc(NC(C)=O)ccc3n21`, the Potency entry was “inactive”.

Consider `COC(=O)C1=C(C)N=C2SC=C(CC(=O)N3CCCC3)N2C1c1cccc(F)c1` (stereo not drawn), for which the Potency entry is “inactive”. Regarding `O=C(NCc1ccccc1F)c1nc2cccnc2n(C2CC2)c1=O`, the Potency entry is “inactive”. The same measure, in the same setting: next, `O=C(CCCc1c[nH]c2ccccc12)N1CCC2(CC1)CC(CCOCC1CC1)CCO2` (stereo not drawn): “inactive”; `COc1cccc(-c2cc(-c3nc(-c4ccc5nc[nH]c5c4)no3)[nH]n2)c1`: “inactive”; `COc1ccccc1-c1nc(C(=O)NCc2cccs2)n2ccncc12`: “inactive”.

In the case of `c1cnc2nc(C3CCN(C4CCCCC4)C3)[nH]c2c1` (stereo not drawn), the Potency entry is “inactive”. The same measure, in the same setting: next, `O=c1cc(-c2ccccn2)oc2c(-c3ccccc3F)nccc12`: “inactive”.

In the case of `O=C(NCC1CC1)c1cn(C2CN(C(=O)C3CCOC3)C2)nn1` (stereo not drawn), the Potency entry is “inactive”. On the same count and under the same terms, the same measure for `O=C1Nc2ccccc2CC12CCCN2Cc1ccccc1` (stereo not drawn): “inactive”; for `COc1cccc([C@@H]2CN(C(=O)CCCn3cnnn3)C[C@H]2C(=O)O)c1`: “inactive”; for `Cc1ccc(F)cc1S(=O)(=O)N1CCC(OC2CCN(Cc3ccccc3)CC2)CC1`: “inactive”. Same read-out and setting: next, `Cc1ccc(NC(=O)c2nc(S(=O)(=O)Cc3cccc(C)c3)ncc2Cl)cc1`: 28.2 µM (active).

Consider `COc1ccc(N2CCN(c3nc(C(=O)NC4CCCCCC4)cs3)CC2)cc1`, for which the Potency entry was “inactive”.
